Sampled rows, rich in hits. Any-hit rate of the full collection: about 0.93%.
Jurkat NFkB inh: lowers PMA/ionomycin-induced NF-kB signal in Jurkat cells | PMA/ionomycin-induced NF-kB luciferase reporter, luminescence | inhibition, % at 4 µM | actives 0.53% (n = 330,000); in the data active = inhibition above about 50%
HIF act: HIF pathway transcriptional activation | U2OS HRE-luciferase reporter, luminescence; normalized: DMSO 0%, desferrioxamine 100% | activation, % at 7.5 µM (by protocol) | actives 0.32% (n = 300,000) | AID 1910;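 active = mean activation of at least 10% of the iron chelator positive control signal, with at least half of replicates also reaching 10%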
CFTR F508del cor: CFTR F508del correction in bronchial cells. CFBE cells, YFP halide quenching; stimulated with forskolin plus potentiator P3; % fluorescence drop versus neutral controls. actives 0.36% (n = 350,000). activity (quench increase), % at 7.58 µM;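 active = mean added fluorescence quench of at least 8% versus neutral control, with both replicates also reaching 8%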;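 note: cells transiently co-express mutant CFTR-F508del with the halide-sensitive YFP; corrector assay measuring rescue of mutant channel to the surface after 24 h compound exposure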
697 NFkB inh: lowers PMA/ionomycin-induced NF-kB signal in 697 B cells | 697 B-cell NF-kB luciferase reporter, 16 h | inhibition, % at 4 µM | actives 0.33% (n = 330,000); in the data active = inhibition above about 35%
Jurkat NFkB conf: inhibitors of the PMA/ionomycin-induced NF-kB reporter in Jurkat cells, retest; shares compounds with Jurkat NFkB inh; Jurkat NF-kB luciferase, 16 h; inhibition, % at 4 µM; actives 27% (n = 2,700); AID 435020;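 active = inhibition reaching about 45% at 4 µM in either replicate, limit read from the data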;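 note: plate controls were PMA/ionomycin stimulated DMSO wells for no effect and unstimulated DMSO wells for full effect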
An asterisk follows results filed as active; x = not tested or not shown.

SMILES	Jurkat NFkB inh	HIF act	CFTR F508del cor	697 NFkB inh	Jurkat NFkB conf
CO[C@H]1CN(C)C(=O)c2ccc(NC(C)=O)cc2OC[C@H](C)N(C(=O)CC2CC2)C[C@@H]1C	x	x	0	x	x
CCCC(=O)Nc1ccc2c(c1)C(=O)N(C)[C@H]1CC[C@@H](CC(=O)NCC3CCCCC3)O[C@@H]1CO2	x	x	0	x	x
Cn1nc(C(C)(C)C)cc1C(=O)NCc1cc(F)cc2c1OCOC2	65*	1	0	23	60*
COCCCN=Cc1c(-c2ccccc2)[nH]n(-c2nc3ccccc3s2)c1=O	10	0	0	19	x
COCC#Cc1cnc2c(c1)C(=O)N([C@H](C)CO)C[C@H](C)[C@@H](CN(C)S(=O)(=O)c1cn(C)cn1)O2	x	x	-2	x	x
COc1cccc(NC(=O)COC(=O)C2CCCCC2)c1	-195	x	2	7	16
COc1ccc(S(=O)(=O)N[C@H]2CC[C@@H](CCn3cc(-c4ccccc4F)nn3)O[C@H]2CO)cc1	x	x	-2	x	x
COc1ccc(CN(C)C[C@H]2Oc3ccc(NC(=O)Cc4ccccc4)cc3C(=O)N([C@H](C)CO)C[C@H]2C)cc1	x	x	-1	x	x
COc1cccc(/C=N/Nc2ccc(C(=O)O)cc2)c1O	88*	-7	-2	-32	57*
O=C(c1cc([N+](=O)[O-])ccc1N1CCOCC1)N1CCCCC1	6	0	x	12	x
COc1cccc(-c2ccc3c(c2)[C@@H]2[C@@H](CCN2C(=O)C2CCCC2)[C@H](CO)N3)c1	x	x	-3	x	x
CCOc1cc(CNCCCN2CCOCC2)cc(Br)c1OCC(=O)Nc1cccc(C(F)(F)F)c1	60*	0	x	18	8
COc1ccccc1N1CCN(C(=O)c2oc3ccc(F)cc3c2C)CC1	22	2	1	-9	x
CC(C)(C)[C@H](N)C(=O)N[C@H]1CCC2C3CC=C4C[C@@H](O)CC[C@]4(C)C3CC[C@@]21C (stereo partly drawn)	61*	x	0	8	37
CC(C)(C)c1ccc(C(=O)O/N=C(\N)c2ccccc2)cc1	71*	-56	3	0	85*
Cc1cccc(N2CCN(C(=O)c3ccc(S(=O)(=O)N(C)c4ccccc4)cc3)CC2)c1C	58*	x	1	-39	40
COCCCNC(=O)c1ccc2c(=O)n(CC3CCCO3)c(=S)[nH]c2c1 (stereo not drawn)	-7	0	x	18	x
Nc1cccc(-c2cn3cc(C(F)(F)F)cc(Cl)c3n2)c1	-194	1	x	-134	-46
CCCCc1ccc(NC(=O)c2ccc(N(C)S(C)(=O)=O)cc2)cc1	50*	1	-4	-30	54*
Cc1ccc(S(=O)(=O)N[C@@H]2CC[C@H](CCn3cc(C4CC4)nn3)O[C@H]2CO)cc1	x	x	0	x	x
C/C(=C\C(=O)c1ccc(C)cc1)Nc1cccc(O)c1	-186	x	x	-188	-7
CCOC(=O)C1CCN(S(=O)(=O)c2c(Cl)ccc3nonc23)CC1	72*	0	-8	-2	40
N#Cc1ccc(-c2cccs2)nc1SCc1cccnc1	66*	0	9.0*	-37	37
COc1ccc2c(c1)C1C=CCC1C(c1cc3c(cc1Br)OCO3)N2 (stereo not drawn)	4	0	x	20	x
Cc1nc(Nc2ccccc2)sc1C(=O)c1ccccc1	-44	3	1	-54	x
SMILES	Jurkat NFkB inh	HIF act	CFTR F508del cor	697 NFkB inh	Jurkat NFkB conf
C[C@@H]1CCCCO[C@H](CN(C)C(=O)Nc2ccccc2)[C@@H](C)CN([C@@H](C)CO)C(=O)c2cc(NS(=O)(=O)c3ccc(F)cc3)ccc2O1	x	x	0	x	x
COc1ccc(NC(=O)Nc2ccc3c(c2)C(=O)N([C@@H](C)CO)C[C@H](C)[C@@H](CN(C)Cc2ccc(C(F)(F)F)cc2)OCCCC[C@@H](C)O3)cc1	x	x	-4	x	x
Cc1cc(N2CCN(Cc3cn(C)nc3-c3cccc(Cl)c3)CC2)cc(C)n1	62*	-1	2	-23	5
CCOc1ccc(S(=O)(=O)N2c3ccccc3CC2C)cc1 (stereo not drawn)	71*	0	x	10	51*
O=C(C[C@@H]1C[C@@H]2c3cc(NC(=O)CC4CC4)ccc3O[C@@H]2[C@@H](CO)O1)NCc1ccccc1F	x	x	-1	x	x
Cn1nc(-c2ccccn2)nc2c(=O)n(C)c(=O)nc1-2	56*	-4	-16	-61	95*
COc1cc(OC)cc(-c2nc(-c3cccs3)no2)c1	-59	4	x	-22	x
CC1=C(C(=O)NC2CCCc3c2cnn3-c2cccc(C)c2C)OCCO1 (stereo not drawn)	x	1	6	x	x
Cc1cc(C(=O)CN2C(=O)c3ccccc3S2(=O)=O)c(C)n1-c1ccccc1	66*	-3	x	-34	-1
CCOC(=O)C(C)Oc1cccc2c(=O)n(CC(=O)NCc3ccco3)ccc12 (stereo not drawn)	57*	1	x	-14	43
CCOC(=O)c1[nH]c2c(c1C)C(=O)CC(c1ccc(F)cc1)C2 (stereo not drawn)	64*	0	6	-21	58*
Cc1noc(C)c1NC(=O)N(C)C[C@H]1Oc2c(NC(=O)CCCCCC(=O)Nc3ccccc3N)cccc2C(=O)N([C@H](C)CO)C[C@@H]1C	x	x	1	x	x
CCOc1ccccc1NS(=O)(=O)c1ccc(-c2cnc(C3CC3)o2)cc1	55*	0	3	-81	58*
Cc1ccc(-c2onc3ccc(C(=O)O)cc23)cc1	52*	1	0	-56	-1
CN(Cc1nc2ccccc2c(=O)[nH]1)C(=O)c1cccc(S(=O)(=O)N2CCc3ccccc32)c1	59*	x	5	-84	-13
COc1cccc(-c2nnc3n2N=C(c2cc(OC)ccc2OC)CS3)c1	17	0	x	6	x
O=C(c1ccc2c(c1)N(Cc1ccccc1)C(=O)CS2)N1CCOCC1	-6	-1	x	2	x
O=C(Nc1ccc(C(F)(F)F)cc1)N[C@H]1CC[C@H](CCn2cc(C3(O)CCCC3)nn2)O[C@H]1CO	x	x	1	x	x
CO[C@H]1CN(C)C(=O)c2cc(NC(=O)c3nc4ccccc4s3)ccc2OC[C@H](C)N(Cc2cncnc2)C[C@@H]1C	x	x	2	x	x
COc1cccc(/C=N/NC(=O)c2ccc3nc[nH]c3c2)c1O	-2	0	0	30	x
O=C(O)c1ccc(-c2ccc(-c3ccccc3)cc2)s1	61*	-5	x	-73	46
Cc1noc(C)c1NC(=O)Nc1ccc2c(c1)C(=O)N([C@@H](C)CO)C[C@H](C)[C@H](CN(C)Cc1ccc3c(c1)OCO3)O2	x	x	0	x	x
Cc1nc2ccc(NC(=O)c3ccc(Cl)s3)cc2s1	-174	x	2	-191	-79
C[C@@H]1CN([C@H](C)CO)S(=O)(=O)c2ccc(C#CC3CC3)cc2O[C@@H]1CN(C)C	x	x	-2	x	x

Screening results deposited in PubChem by several laboratories.
